The whole screen tested about 16,000 compounds, of which about 5,800 (36%) were called active. Not shown: some 23% with an inconclusive outcome. The list shows a part of the results. Unmarked numbers belong to inactive results. Calls follow the shape of the dose curve; as a rule, active = well fitted curve in the direction sought with a large enough effect; inconclusive = small, poorly fitted or top-dose-only effect, or effect the other way; inactive = no such curve, though single readings can be large or run the other way.
biological target: Cytochrome P450 2C19 (Homo sapiens) (UniProt P33261); assay: Cytochrome panel assay with activity outcomes; conditions: recombinant CYP, pro-luciferin dealkylation, luminescence, p450-cyp2c19; series mostly up to 57.1 µM; activity, negative = inhibition: at the top concentration
% is scaled to controls: 0 for no effect and ±100 for the full control effect.

Chain of Cytochrome P450 2C19 (Homo sapiens) (P33261 whole entry, looked up): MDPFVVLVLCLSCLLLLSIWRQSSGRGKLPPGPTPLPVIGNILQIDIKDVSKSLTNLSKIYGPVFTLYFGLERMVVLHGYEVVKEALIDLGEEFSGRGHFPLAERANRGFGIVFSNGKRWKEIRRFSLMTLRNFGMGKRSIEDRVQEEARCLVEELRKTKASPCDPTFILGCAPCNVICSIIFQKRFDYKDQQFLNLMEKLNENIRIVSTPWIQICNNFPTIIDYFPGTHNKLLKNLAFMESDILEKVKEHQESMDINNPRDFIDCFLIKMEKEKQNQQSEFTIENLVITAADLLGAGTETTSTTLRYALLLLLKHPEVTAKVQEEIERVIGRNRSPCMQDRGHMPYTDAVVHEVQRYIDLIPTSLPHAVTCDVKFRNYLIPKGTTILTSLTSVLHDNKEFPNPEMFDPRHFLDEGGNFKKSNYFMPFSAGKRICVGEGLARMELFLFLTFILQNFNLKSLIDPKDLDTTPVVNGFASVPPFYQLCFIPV

How did the AC50 turn out when CCOC(=O)C1=C(CSc2nc(-c3ccccc3)ccc2C#N)OC(N)=C(C#N)C1c1ccc(OC)cc1 (stereo not given) was run?
Its AC50 is 2.82 µM (active).

Which activity, negative = inhibition does the source give for Cc1cc2c(=O)[nH]c(N)nc2nc1C here?
Its activity, negative = inhibition is 20.6% [at 11.4 µM].

COc1cccc(NC(=O)C2c3cc(OC)c(OC)cc3C(=O)N(C)C2c2cccnc2)c1 (stereo not given) was tested. Which “activity, negative = inhibition” value did it give?
The value was -18.3%.

COc1ccc(-c2cc(C(F)(F)F)nc(NCc3cccnc3)n2)cc1 was tested. Which AC50 did it give?
Its AC50 is 2.82 µM (active).

With CCCCNC(=O)[C@@H]1Cc2ccccc2N1C(=O)[C@H](N)CC as the molecule, how does the “activity, negative = inhibition” value read?
Its value is 6.24%.

NS(=O)(=O)c1ccc(N=Nc2ccc(O)c(C(=O)O)c2)cc1 was tested. Which activity, negative = inhibition did it give?
The activity, negative = inhibition was 5.09% [at 11.4 µM].

For CSc1ccc(S(=O)(=O)Nc2ccc3c4c(cccc24)CC3)cc1, which AC50 is on record?
Its AC50 is 0.447 µM (active).

For CCOc1ccc(CCNC(=O)CCCN2C(=O)c3ccccc3C2=O)cc1OCC, which AC50 is on record?
The AC50 was 28.2 µM (active).

How did the AC50 turn out when COc1ccc(C)cc1NC(=O)CN1CCN(S(=O)(=O)c2ccc(F)cc2)CC1 was run?
Its AC50 is 2.82 µM (active).

CCOC(=O)N/N=C1/C[C@@H](O)[C@@H](O)[C@@H]2[C@@H]3C(=O)N(C4CCCCC4)C(=O)[C@H]3CC[C@@H]12 was tested. Which activity, negative = inhibition did it give?
Its activity, negative = inhibition is -22.2% [at 11.4 µM].

O=C(O)C(Sc1ccc(Cl)cc1)Sc1ccc(Cl)cc1 was tested. Which AC50 did it give?
The AC50 was 0.1 µM (active).

Which AC50 does the source give for COc1cccc(/C=N/n2c(=S)n(C)c3cc(C)c(C)cc32)c1OC here?
Its AC50 is 2.24 µM (active).

Which AC50 does the source give for O=C(NCCN1CCOCC1)c1csc2c1CCCCC2 here?
Its AC50 is 28.2 µM (active).

For Nc1ncnc2nc(N3CCN(CCO)CC3)[nH]c12, which “activity, negative = inhibition” value is on record?
The value was -15.5% [at 11.4 µM].

With O=C1c2ccccc2C(=O)N1CCCSc1ccccc1 as the molecule, how does the AC50 read?
Its AC50 is 0.631 µM (active).

Which activity, negative = inhibition does the source give for CC1(C)OCC([C@H](O)C2=CCCCC2=O)CO1 here?
The activity, negative = inhibition was 2.21% [at 11.4 µM].

Cn1c(=O)cc(SCC(=O)NCCN2CCN(c3ccccc3F)CC2)c2cc(Cl)ccc21 was tested. Which AC50 did it give?
Its AC50 is 11.2 µM (active).

Which activity, negative = inhibition does the source give for CS[C@@H](CC(=O)O)C(=O)O here?
The activity, negative = inhibition was 17.7% [at 11.4 µM].

How did the AC50 turn out when c1cn(-c2ncnc3ccc(-c4ccoc4)cc23)cn1 was run?
Its AC50 is 10 µM (active).

How did the AC50 turn out when Cn1nc(C(F)(F)F)c(/C=N/OC(=O)c2ccccc2Cl)c1SCc1ccc(Cl)cc1 was run?
Its AC50 is 0.355 µM (active).

CN(C)c1ncnc2c1ncn2CCn1cnc2c(N(C)C)ncnc21 was tested. Which “activity, negative = inhibition” value did it give?
Its value is 27.8% [at 11.4 µM].

COc1ccc(Cc2c(N)nc(N)nc2N)cc1 was tested. Which “activity, negative = inhibition” value did it give?
Its value is 5.91%.

Which “activity, negative = inhibition” value does the source give for Cc1cnc(CNc2ccnc(-c3ccc(N(C)C)cc3)n2)cn1 here?
Its value is -41.5%.

How did the AC50 turn out when COc1ccccc1-c1cncnc1NCc1cccs1 was run?
The AC50 was 2 µM (active).

CN(C)S(=O)(=O)c1ccc(Nc2ccc(O)c3c2C(=O)c2c([N+](=O)[O-])ccc(O)c2C3=O)cc1 was tested. Which “activity, negative = inhibition” value did it give?
Its value is -34.2% [at 11.4 µM].

Which AC50 does the source give for COc1ccc(CNc2ncncc2-c2ccc(N(C)C)cc2)c(OC)c1 here?
Its AC50 is 1.58 µM (active).

How did the AC50 turn out when CCCCOC(=O)C1=C(C)Nc2ncnn2C1c1cc(OC)ccc1OC (stereo not given) was run?
Its AC50 is 20 µM (active).

Which AC50 does the source give for O=[N+]([O-])c1cc(Cc2cc([N+](=O)[O-])c3cccnc3c2O)c(O)c2ncccc12 here?
Its AC50 is 2.51 µM (active).

Which AC50 does the source give for Nc1ccc(N(S(=O)(=O)c2ccccc2)S(=O)(=O)c2ccccc2)c(Cl)c1 here?
The AC50 was 0.158 µM (active).

For O=C(O)c1ccc(C(=O)c2ccccc2C(=O)O)cc1C(=O)O, which activity, negative = inhibition is on record?
Its activity, negative = inhibition is -5.18% [at 11.4 µM].

CC(C)OC(=O)c1cc2ccccc2oc1=O was tested. Which AC50 did it give?
The AC50 was 15.8 µM (active).

With CC(C)(C)c1cc2c(O)c(c1)Cc1cc(C(C)(C)C)cc(c1O)Cc1cc(C(C)(C)C)cc(c1O)Cc1cc(C(C)(C)C)cc(c1O)Cc1cc(C(C)(C)C)cc(c1O)Cc1cc(C(C)(C)C)cc(c1O)Cc1cc(C(C)(C)C)cc(c1O)Cc1cc(C(C)(C)C)cc(c1O)C2 as the molecule, how does the activity, negative = inhibition read?
Its activity, negative = inhibition is -8.28% [at 11.4 µM].

How did the “activity, negative = inhibition” value turn out when COc1ccc(Oc2ncc3nc(-c4cccc(C#N)c4)c(=O)n(Cc4cccc(OC)c4)c3n2)cc1 was run?
Its value is 2.61%.

How did the AC50 turn out when CCOC(=O)C1(N(CC)CC)Sc2cc(C)ccc2NC1=O (stereo not given) was run?
Its AC50 is 0.0891 µM (active).

For CC1=CC(C)(C)NC(=S)N1c1cccc(C)c1, which AC50 is on record?
The AC50 was 3.98 µM (active).

Which activity, negative = inhibition does the source give for Nc1ncnc2c([C@@H]3O[C@@H](CO)[C@H](O)[C@@H]3O)nsc12 here?
Its activity, negative = inhibition is 20.7% [at 11.4 µM].

O=C(CSc1nc2ccccc2o1)NC(=O)NCc1ccccc1 was tested. Which AC50 did it give?
Its AC50 is 3.55 µM (active).

For Cn1c(=O)c2c(n(Cc3ccccc3)c1=O)NC(=O)C2CC(=O)NCc1cccc(Cl)c1 (stereo not given), which “activity, negative = inhibition” value is on record?
Its value is 13.5%.

Which “activity, negative = inhibition” value does the source give for CCOC(=O)c1c(N2C(=O)Nc3cc(Cl)c(Cl)cc3N2O)sc2c1CCCCC2 here?
The value was -110%.

With N=c1n(-c2ccccc2)c(O)cc(=O)n1-c1ccccc1 as the molecule, how does the “activity, negative = inhibition” value read?
Its value is -21.2%.

How did the AC50 turn out when CCOc1cc(CNCCc2ccc(S(N)(=O)=O)cc2)cc(Cl)c1OCc1ccccc1 was run?
The AC50 was 3.55 µM (active).

With COc1ccccc1-c1nnc(NC(C)=O)s1 as the molecule, how does the “activity, negative = inhibition” value read?
The value was -11%.

How did the AC50 turn out when CCn1c(N2CCN(C(=O)Nc3ccc(F)cc3)CC2)nc2ccccc21 was run?
The AC50 was 31.6 µM (active).

With Cc1ccc(/C=C/c2nnc(-c3ccc(C)cc3)o2)cc1 as the molecule, how does the “activity, negative = inhibition” value read?
The value was -16.4%.

With O=[N+]([O-])c1ccc2c(c1)S(=O)c1ccccc1-2 (stereo not given) as the molecule, how does the “activity, negative = inhibition” value read?
Its value is 14.6% [at 11.4 µM].

How did the activity, negative = inhibition turn out when O=C(O)CC12C[C@H]3C[C@@H](CC(O)(C3)C1)C2 was run?
The activity, negative = inhibition was 7.05% [at 11.4 µM].

Which “activity, negative = inhibition” value does the source give for CN(C)C(=O)c1ccc(-c2cc(N(C)Cc3ccco3)ncn2)cc1 here?
The value was -41.6%.

Cc1nc(N2CCOCC2)nc(N2CCN(c3ccccc3)CC2)c1[N+](=O)[O-] was tested. Which AC50 did it give?
Its AC50 is 2.24 µM (active).

CC(=O)N1CCc2cc(Br)cc(S(=O)(=O)N3CCN(C(=O)c4ccco4)CC3)c21 was tested. Which AC50 did it give?
The AC50 was 4.47 µM (active).

For COc1ccc2c(c1)CCc1c(C(=O)N3CCCCCC3)noc1-2, which AC50 is on record?
The AC50 was 11.2 µM (active).

Which AC50 does the source give for CCOc1ccc(-c2nnc(-c3ccncc3)o2)cc1 here?
The AC50 was 0.112 µM (active).

With O=C(O)/C(=C\c1ccc(O)cc1)c1cccc2ccccc12 as the molecule, how does the “activity, negative = inhibition” value read?
The value was -11.8% [at 11.4 µM].

How did the “activity, negative = inhibition” value turn out when O=C(Nc1ccccc1)N1CCCC2(CCN(C(=O)c3ccco3)CC2)C1 was run?
Its value is -38.7%.

Which “activity, negative = inhibition” value does the source give for NS(=O)(=O)c1cc(Br)c(N=Nc2ccc(O)c3ncccc23)c(Br)c1 here?
The value was -10.5% [at 11.4 µM].

COc1cccc(NC(=S)NNC(=O)C(C)n2nc(C)c([N+](=O)[O-])c2C)c1 (stereo not given) was tested. Which AC50 did it give?
The AC50 was 7.94 µM (active).

CCOC(=O)C1=C(C)NC(=O)N[C@@H]1c1coc2cc(C)cc(C)c2c1=O was tested. Which activity, negative = inhibition did it give?
The activity, negative = inhibition was -27.2% [at 11.4 µM].

Which AC50 does the source give for COc1cc(-c2nnc(SCC(=O)Nc3ccc4c(c3)OCCO4)o2)cc(OC)c1OC here?
The AC50 was 11.2 µM (active).

For Nc1nc(-c2cccnc2)cc(-c2cc(-c3cccnc3)nc(N)n2)n1, which activity, negative = inhibition is on record?
The activity, negative = inhibition was -16.6% [at 11.4 µM].

With CCNc1ncc2ncc(=O)n(Cc3ccc(F)cc3)c2n1 as the molecule, how does the AC50 read?
Its AC50 is 15.8 µM (active).

COc1ccc(OCc2nnc(SCC(=O)O)n2N)cc1 was tested. Which “activity, negative = inhibition” value did it give?
The value was 17.5%.
